The source made the active and inactive calls. Rule for the calls: active = hit-call score of the fitted dose curve at least 0.9, where 1 is the maximum; inactive = score below 0.9.
Experiment: CCTE_Shafer_MEA_dev_per_network_spike_spike_percent: CCTE's Neural Network Formation Assay for Percent of Spikes in a Network Spike, Shafer Lab (AID 2284054)
Description: CCTE_Shafer_MEA_dev assay is conducted using Axion Biosystems 48 well microelectrode array (MEA) plates and Maestro recording system. Each well of the MEA plate contains a grid of 16 microelectrodes embedded in the culture surface. Electrically active cells, such as neurons, can be cultured over the electrodes, and electrical activity in these cells can be recorded extracellularly. The spontaneous firing of neurons is captured from each electrode on a microsecond timescale providing both temporally and spatially precise data. […] The CCTE_Shafer_MEA_dev assay uses primary cultures of rat cortical neurons. Recordings are made on days post-plating 5, 7, 9 and 12. As these cultures mature over time, neural networks develop functional activity and form cohesive networks in which electrical activity can be highly coordinated. CCTE_Shafer_MEA_dev_per_network_spike_spike_percent is 1 of 19 assay components of the CCTE_Shafer_MEA_dev assay. It measures the percent of spikes (action potential firings) in a network spike (temporally-clustered group of spikes across multiple electrodes) as the number of spikes that occur within a 0.05 s time window at the peak of a network spike divided by the total number of spikes during a recording in a microelectrode array (MEA) using Axion Biosystems Maestro 768 channel amplifier with the AxIS adaptive spike detector. To collapse across multiple recordings made on days post-plating 5, 7, 9 and 12, the trapezoidal area-under-the-curve of the component is calculated.Data from the assay component CCTE_Shafer_MEA_dev_per_network_spike_spike_percent was analyzed into 1 assay endpoint. This assay endpoint, CCTE_Shafer_MEA_dev_per_network_spike_spike_percent, was analyzed in the negative analysis fitting direction relative to DMSO as the negative control and baseline of activity. Using a type of functional reporter, gain or loss-of-signal activity can be used to understand electrical activity.
On the day prior to culture, each well was coated thoroughly with 150 uL of 0.05% polyethyleneimine (PEI, Sigma Cat P3143) in 50 mM HEPES (Sigma Cat H7523) at a pH of 8. The plate was incubated at 37C for one hour. PEI was rinsed out with 500 uL of sterile water three times. Plates were stored at 4C until the day of culture. This culture was plated at a seeding density of 1.5 x 10^5 cells/well on a 48-well MEA plate, prepared as described above. Cells were administered via a 25 uL media/laminin ([…]; Sigma Cat L2020-1MG) drop directly onto the microelectrode array, as adding the cells with the laminin results in better attachment than pre-coating with laminin. After 2 hours, an additional 475 uL of cortical media was added and the cells returned to the incubator. Exposure starts at day 0 of plating and is continued over twelve days of network development until the experiment is terminated. Cells are fed with fresh medium on DIV 5 and 9, following the recordings on those days. The entire volume of media in the well is exchanged and any vehicle or compound treatment is renewed. Complete details are found in OP-NHEERL/ISTD/SBB/TJS/2015-03-r0 (available on request, email shafer.tim@epa.gov). Measurement of the electrical activity is non-invasive, and recordings can be made from the same plate over multiple different days of the culture. In cortical neurons, this allows for the measurement of extracellular action potentials over the period during which networks form in the MEA plate.

SMILES | outcome | AC50
CC(F)(F)CC(F)(F)F | inactive | –
NC(=O)c1ccc(N)nc1 | – | 6.23 µM (active)
C=CCOC(F)(C(F)(F)F)C(F)(F)F | inactive | –
OC(Cc1ccccc1Cl)(Cn1[nH]cnc1=S)C1(Cl)CC1 (stereo not given) | – | 82.3 µM (active)
O=S(=O)(F)C(F)(F)C(F)(F)C(F)(F)C(F)(F)F | inactive | –
FC(F)OCC(F)(F)C(F)(F)F | inactive | –
CC(C)[C@@H](Nc1ccc(C(F)(F)F)cc1Cl)C(=O)OC(C#N)c1cccc(Oc2ccccc2)c1 (stereo not given in full) | – | 14.5 µM (active)
CC(=O)C(F)(F)C(F)(F)F | inactive | –
CCOCn1c(-c2ccc(Cl)cc2)c(C#N)c(Br)c1C(F)(F)F | – | 10.8 µM (active)
CNC(=O)CSP(=O)(OC)OC | inactive | –
C=CC(F)(C(F)(F)F)C(F)(F)C(F)(F)F (stereo not given) | inactive | –
CC1(C)[C@H](C(=O)O[C@H](C#N)c2cccc(Oc3ccccc3)c2)[C@@H]1/C=C(\Cl)C(F)(F)F | – | 3.67 µM (active)
Cc1ccccc1OP(=O)(Oc1ccccc1C)Oc1ccccc1C | – | 19.4 µM (active)
CS(=O)(=O)c1ccc(C(=O)C2C(=O)CCCC2=O)c(Cl)c1COCC(F)(F)F | inactive | –
Cc1cc(C(F)(C(F)(F)F)C(F)(F)F)ccc1NC(=O)c1cccc(I)c1C(=O)NC(C)(C)CS(C)(=O)=O | – | 20.9 µM (active)

From PubChem BioAssay (EPA / NIEHS)
